Shown are actives, neighbours in structure and some others; about 27% of the full set was active somewhere.
CYP2C19 act – human CYP2C19 activators, primary screen, biochemical, luminescence; Cytochrome P450 2C19 (Homo sapiens), P33261; recombinant CYP2C19, luciferin-H EGE luminescence; hits give high values; 0 = fully inhibited enzyme, 1 = untreated enzyme; activation factor at 5 µM; 96,000 tested, under 10 active; AID 1025, 2008;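 active = activation factor of at least 2 at 5 µM in the primary screen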;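 also: 0 = wells with 2.5 mM tranylcypromine and 1 = vehicle-only wells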
CYP2C9 activ – human CYP2C9 activators, primary screen, biochemical, luminescence | AID 1024, 2008 | recombinant CYP2C9, luciferin-H conversion; hits give high values; factor 1 = untreated enzyme, 0 = blocked | activation factor at 5 µM | 96,000 tested, 1.4% active;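 active = activation factor of 2 or more for CYP2C9 at a 5 µM dose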;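 also: 0 = sulfaphenazole-blocked wells and 1 = vehicle-only wells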
Target sequence (P11712 whole entry, looked up): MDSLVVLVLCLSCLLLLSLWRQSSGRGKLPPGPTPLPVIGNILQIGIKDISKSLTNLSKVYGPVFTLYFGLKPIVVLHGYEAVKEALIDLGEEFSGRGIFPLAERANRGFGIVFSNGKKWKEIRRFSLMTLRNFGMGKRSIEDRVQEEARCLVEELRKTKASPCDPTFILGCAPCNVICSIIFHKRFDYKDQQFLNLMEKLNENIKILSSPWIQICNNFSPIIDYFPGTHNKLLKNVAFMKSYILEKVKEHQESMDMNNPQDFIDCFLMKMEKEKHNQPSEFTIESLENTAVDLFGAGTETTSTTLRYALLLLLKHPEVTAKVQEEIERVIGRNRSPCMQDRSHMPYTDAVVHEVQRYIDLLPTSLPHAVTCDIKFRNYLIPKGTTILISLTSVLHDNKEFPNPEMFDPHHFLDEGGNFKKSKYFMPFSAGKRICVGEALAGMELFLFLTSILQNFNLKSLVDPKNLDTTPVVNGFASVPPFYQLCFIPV
CYP2C9 inhib – blockers of cytochrome P450 2C9 activity – biochemical, luminescence, ADME assay, primary screen; P11712; CYP2C9 Supersomes, luciferin-H conversion; inhibition, % at 5 µM; 96,000 tested, 20% active; AID 777, 2007;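 active = blocking of liver enzyme CYP2C9 beyond about 50% at 5 µM, limit read from the data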
sEH inhibitor – soluble epoxide hydrolase inhibitors, primary screen, biochemical, human sEH. 91,000 tested, 0.34% active. inhibition, % at 2 µM. Bifunctional epoxide hydrolase 2 (Homo sapiens), P34913. recombinant human sEH enzymatic activity assay. AID 707, 2007; in the data active = inhibition above about 80%
sEH activator – soluble epoxide hydrolase activators, primary screen, biochemical, human sEH | activation, % at 2 µM | 91,000 tested, 0.04% active | purified human sEH enzymatic activity, activator screen | Bifunctional epoxide hydrolase 2 (Homo sapiens), P34913 | AID 717, 2007; in the data active = activation above about 37%
CYP2C19 inh – blockers of cytochrome P450 2C19 activity – biochemical, luminescence, ADME assay, primary screen. CYP2C19 Supersomes, luciferin-H EGE luminescence, 30 min. 96,000 tested, 21% active. P33261. inhibition, % at 5 µM. AID 778, 2007;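 active = CYP2C19 inhibition above a set limit at 5 µM in the primary screen, cut at about 50% in these data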;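 also: plate controls were negative control wells for no effect and 2.5 mM tranylcypromine positive control for full effect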
* = called active by the depositor; x = no result given.

SMILES	CYP2C19 act	CYP2C9 activ	CYP2C9 inhib	sEH inhibitor	sEH activator	CYP2C19 inh
Nc1nc2ccc([N+](=O)[O-])c(N)c2s1	1.1	1	-1	-19	20	-7
COc1cc2c(cc1NC(=O)C(c1ccccc1)c1ccccc1)CCCC2	0.2	0	96*	-5	6	83*
O=C(CCCCCN1C(=O)c2ccccc2C1=O)Nc1ccc2c(c1)OCCO2	0.3	0.2	76*	46	-47	71*
Cc1cc(NC(=O)c2cc(-c3ccncc3)nc3c(C)cccc23)no1	0.1	0	97*	12	-10	90*
CCN(CC)c1ccc(/C=N/N2CCN(Cc3cccc4ccccc34)CC2)c(O)c1	1	0.9	6	5	-2	0
COc1ccc2c(c1)c(CCN1C(=O)c3ccccc3C1=O)cn2C(=O)c1ccco1	0.9	0.8	18	-4	4	14
C=C(Br)Cn1c(CC)nc2ccccc21	1	1	-4	-16	17	2
Cc1cccc(C)c1OCC(=O)Nn1c(COc2ccccc2)nc2ccccc2c1=O	0.9	0.2	76*	2	-5	13
CS(=O)(=O)N(CC(=O)NCCSC1CCCCC1)c1ccc2c(c1)OCO2	0.3	0.4	56*	9	-8	70*
O=C1C2ON(c3ccccc3)C(c3ccncc3)C2C(=O)N1c1ccc(Br)cc1 (stereo not given)	0	0	99*	4	-4	100*
Cc1nn(C)c(C)c1S(=O)(=O)Nc1ccc2c(c1)OCO2	0.2	1	4	8	-6	81*
COC(=O)Cn1cnc(=O)c(C#N)c1/C=C/N(C)C	1.1	1	0	x	x	-14
Cc1c(N2C(=O)/C(=C3/C(=O)N(C)c4ccccc43)SC2=S)c(=O)n(-c2ccccc2)n1C	0.7	0.6	35	-1	2	29
COc1ccc(S(=O)(=O)N2CCCCCC2)cc1C(=O)OCC(=O)NC(N)=O	0.9	0.8	21	-14	13	10
Cc1cc(C)c2c(N)c(S(=O)c3ccc(C(C)(C)C)cc3)sc2n1 (stereo not given)	0.4	0.5	47	10	-7	61*
O=C(Cc1ccccc1)Nc1nc2ccccc2[nH]1	0.6	0.7	34	-4	4	42
O=S(=O)(c1ccccc1)n1nc(-c2ccccc2)nc1NCc1ccco1	0.7	0.6	40	11	-10	29
CC(C)COc1ccccc1C(=O)NC(CO)C(=O)O (stereo not given)	1	0.9	14	-8	10	0
COc1ccc(C2(NC(C)=O)CCN(C(=O)c3ccco3)CC2)cc1	0.7	0.6	40	7	-9	29
CCCCC1(C)NC(=O)N(CC(=O)Nc2ccc(S(=O)(=O)N3CCOCC3)cc2)C1=O (stereo not given)	0.9	0.9	10	4	-5	6
O=C(Oc1ccc(Cl)c2cccnc12)N1CCCCC1	0.5	0.7	28	x	x	55*
CCCn1nnc(NC(=O)c2sc3ccccc3c2Cl)n1	0.4	1.1	-7	18	-18	61*
N#Cc1nc(-c2cccs2)oc1NCc1ccc2c(c1)OCO2	0.5	0.1	94*	-5	8	54*
COc1cc(C)c(Cl)cc1S(=O)(=O)NCCN1CCOCC1	0.2	1.2	-16	-4	7	83*
N#CC(c1ccc(Cl)nn1)c1ccccc1Cl (stereo not given)	0.7	0.9	7	-2	1	32
Cn1cccc1Cc1nnc(SCC(=O)Nc2ccc(F)cc2F)n1-c1ccc(F)cc1	0.5	0.4	58*	20	-21	52*
Cc1cc(C(=O)Nc2nnc(C(F)(F)F)s2)no1	0.8	0.5	54*	9	-14	18
O=C(CC1SC(=NC2CCCCC2)NC1=O)Nc1ccccc1 (stereo not given)	x	x	x	-23	21	x
Cc1noc(C)c1COC(=O)CCCOc1ccc(Cl)cc1Cl	0.2	0.2	80*	9	-8	84*

Screening data: PubChem BioAssay, several laboratories
